Reference: PubChem BioAssay (NCATS)
Records with an inconclusive call do not appear. Calls of active or inactive are those of the source. Calls follow the shape of the dose curve; as a rule, active = well fitted curve in the direction sought with a large enough effect; inconclusive = small, poorly fitted or top-dose-only effect, or another doubt; inactive = no such curve, though single readings can be large; an effect the other way counts as inactive or inconclusive.

Key:
[1] = HPAF-II 18hr Apoptosis Induction qHTS against the NCATS CANVASS Library (AID 1347360)
Outline: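 Seed HPAF-II cells at 500/well in DMEM + 10% FBS, pin-transfer compounds, incubate 18 hours at 37 degrees C/5% CO2, add Caspase-Glo 3/7 reagent, wait 15 min, read luminescence.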

[2] = HEK293 12hr Apoptosis Induction qHTS against the NCATS CANVASS Library (AID 1347361)
Outline: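 Cells are seeded, dosed with an 11-point compound series and incubated 12 hours. Caspase-3/7 activity is detected by luminescent DEVD-substrate reagent after 15 minutes at room temperature.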

[3] = test system: NAD(P)H diaphorase (Clostridium kluyveri); assay: Diaphorse counterscreen qHTS: Assay Interference Panel against the NCATS CANVASS Library (AID 1347362)
Outline: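 Counterscreen for coupling-enzyme interference: resorufin fluorescence from resazurin/NADH turnover, read after 5 min at room temperature. Compounds were tested over an 11-point series after 15 min dark preincubation with diaphorase in PBS-Tween.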

[4] = biological target: Luciferin 4-monooxygenase (Photinus pyralis) (UniProt P08659); assay: Firefly luciferase counterscreen qHTS: Assay Interference Panel against the NCATS CANVASS Library (AID 1347363)
Sequence of Luciferin 4-monooxygenase (Photinus pyralis) (P08659 whole entry, looked up): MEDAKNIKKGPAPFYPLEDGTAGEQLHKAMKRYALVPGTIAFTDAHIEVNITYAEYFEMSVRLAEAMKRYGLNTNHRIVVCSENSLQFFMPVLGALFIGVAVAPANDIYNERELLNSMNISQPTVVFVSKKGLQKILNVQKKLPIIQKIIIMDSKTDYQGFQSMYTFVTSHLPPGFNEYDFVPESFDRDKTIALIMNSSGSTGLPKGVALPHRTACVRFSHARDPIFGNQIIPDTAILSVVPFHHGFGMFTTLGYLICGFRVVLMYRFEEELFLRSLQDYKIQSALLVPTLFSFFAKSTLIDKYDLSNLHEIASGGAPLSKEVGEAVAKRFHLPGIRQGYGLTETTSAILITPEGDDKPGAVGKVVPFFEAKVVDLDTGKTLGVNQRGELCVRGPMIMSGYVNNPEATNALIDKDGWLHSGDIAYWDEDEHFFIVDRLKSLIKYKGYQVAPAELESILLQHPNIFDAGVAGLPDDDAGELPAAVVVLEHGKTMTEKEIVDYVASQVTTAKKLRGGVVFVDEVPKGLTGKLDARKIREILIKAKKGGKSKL
Outline: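 Luminescence inhibition readout: compounds (11-point qHTS) sat 15 min at room temperature with substrate mix (0.013 mM luciferin and ATP), then firefly luciferase was added and signal read 5 min later.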

[5] = KB-8-5-11 Cancer Cell Toxicity qHTS against the NCATS CANVASS Library (AID 1347364); conditions: KB-8-5-11 MDR cells viability, CellTiter-Glo, 72 h; at 15.4 µM (top of the series); also: nearly all actives have a fitted effect of over 75% in size
Outline: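 KB-8-5-11 cells (500/well) in DMEM + 10% FBS were exposed to compounds in an 11-point qHTS series for 72 hr at 37C, 5% CO2. Viability was read by CellTiter-Glo luminescence.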

[6] = SDT Cancer Cell Toxicity qHTS against the NCATS CANVASS Library (AID 1347365);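 also: SDT canine glioma cells 500 per well in 1536 well plates; nearly all actives have a fitted effect of over 60% in size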
Outline: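 SDT canine glioma cells (500 cells/well) were exposed to compounds in an 11-point series for 72 hr at 37C, 5% CO2; viability was read as ATP content by CellTiterGlo luminescence.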

[7] = KB-3-1 Cancer Cell Toxicity qHTS against the NCATS CANVASS Library (AID 1347366); conditions: KB-3-1 viability, CellTiter-Glo luminescence, 72 h; at 15.4 µM (top of the series); also: nearly all actives have a fitted effect of over 75% in size
Outline: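 Luminescence from CellTiter-Glo (10 min, room temperature) measured KB-3-1 viability after 72 hr compound exposure at 37C. Cells were seeded at 500/well and tested in an 11-point series.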

[8] = qHTS for ATAD5 Agonist screened against the NCATS CANVASS Library (AID 1347367);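 also: luciferase reporter driven by ATAD5 which rises upon DNA damage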
Outline: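 HEK293T-ATAD5 luc reporter; 2000 cells/well; 5hr settle; cpd 11-pt qHTS; 16hr 37C 5% CO2 dark; viability by CellTiter-Fluor (AFC fluorescence); then luciferase luminescence, 30min RT.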

[9] = G06 Cancer Cell Toxicity qHTS against the NCATS CANVASS Library (AID 1347368); also: nearly all actives have a fitted effect of over 60% in size
Outline: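 G06 dog glioma cells seeded at 500 cells/well were exposed to compounds (11-point qHTS series) for 72 hr at 37C, 5% CO2; viability read as ATP content by CellTiterGlo luminescence.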

[10] = MCF7 Cancer Cell Toxicity qHTS against the NCATS CANVASS Library (AID 1347369); conditions: MCF7 viability, ATP luminescence (CellTiter-Glo), 72 h; at 15.3 µM (top of the series)
Outline: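 Cells seeded at 500/well, then compound pinned. Plates incubated 72 hr at 37C, 5% CO2. CellTiterGlo added; luminescence read.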

[11] = qHTS for ATAD5 Antagonist screened against the NCATS CANVASS Library (AID 1347370);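 also: HEK293T cells carrying an ATAD5 luciferase reporter co-treated with 10 µM 5-fluorouridine; nearly all actives have a fitted effect of over 65% in size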
Outline: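 HEK293T cells with a stably integrated ATAD5-controlled luciferase reporter were exposed to compounds (11-pt) alongside 10 uM 5-fluorouridine as ATAD5 stabilizer for 16hr at 37C. Viability was read by CellTiter-Fluor fluorescence, then ATAD5 by luminescence.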

[12] = J3T Cancer Cell Toxicity qHTS against the NCATS CANVASS Library (AID 1347371);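 also: J3T is a canine glioma cancer cell line seeded at 500 cells per well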
Outline: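 J3T dog glioma cells (500 cells/well) were exposed to compounds in an 11-point series for 72 hr at 37C, 5% CO2. Cytotoxicity was read as ATP content by CellTiterGlo luminescence.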

[13] = biological target: Nuclear receptor subfamily 1 group I member 3 (Homo sapiens) (UniProt Q14994); assay: qHTS for Constitutive Androstane Receptor (CAR) Antagonist screened against the NCATS CANVASS Library (AID 1347372);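 also: cells stimulated with 50 nM CITCO agonist so inhibition reflects antagonism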
Sequence of Nuclear receptor subfamily 1 group I member 3 (Homo sapiens) (Q14994 whole entry, looked up): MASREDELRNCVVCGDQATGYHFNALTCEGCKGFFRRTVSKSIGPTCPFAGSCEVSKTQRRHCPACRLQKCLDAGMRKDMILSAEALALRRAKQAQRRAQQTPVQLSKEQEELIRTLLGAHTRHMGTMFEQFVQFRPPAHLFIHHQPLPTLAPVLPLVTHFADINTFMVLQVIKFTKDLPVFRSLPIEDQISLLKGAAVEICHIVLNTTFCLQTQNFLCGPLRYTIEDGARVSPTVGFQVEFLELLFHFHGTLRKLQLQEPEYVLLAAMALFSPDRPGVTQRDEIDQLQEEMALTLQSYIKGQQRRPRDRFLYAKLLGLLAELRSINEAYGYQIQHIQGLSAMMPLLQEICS
Outline: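 HepG2-CYP2B6-hCAR double-stable cells plated, 4hr attach; cpd pin-transferred; CITCO 50 nM final; 24hr 37C/5% CO2; CellTiter-Fluor 1hr (fluorescence), then ONE-Glo luminescence.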

[14] = biological target: Nuclear receptor subfamily 1 group I member 3 (Homo sapiens) (UniProt Q14994); assay: qHTS for Constitutive Androstane Receptor (CAR) Agonist screened against the NCATS CANVASS Library (AID 1347373);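 also: every well also contained 1.5 µM PK11195 alongside the test compound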
Outline: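 HepG2 cells stably expressing hCAR and a CYP2B6-2.2kb luciferase reporter were treated for 24hr at 37C with compounds (11-point qHTS) in the presence of 1.5uM PK11195. Reporter activation was read by ONE-Glo luminescence.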

[15] = qHTS for Hypoxia signaling pathway (HIF-1) antagonists against the NCATS CANVASS Library (AID 1347374);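 also: HRE-bla ME-180 cells stimulated with cobalt chloride to stabilize HIF-1alpha; nearly all actives have a fitted effect of over 60% in size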
Outline: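 HRE-bla ME-180 cells (2,000/well, 0.5% dialyzed FBS) were pre-incubated 5 h, then given an 11-point compound series plus CoCl2 (60 uM solution as added) for 17 h at 37C. CCF4 β-lactamase read (ex 405, em 460/530 nm) after 2 h at RT.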

[16] = qHTS for Hypoxia signaling pathway (HIF-1) agonists against the NCATS CANVASS Library (AID 1347375)
Outline: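 HRE-bla ME-180 cells (beta-lactamase reporter under hypoxia responsive element) in 0.5% dialyzed FBS medium, 5 h at 37C, then compound 17 h, 11-point qHTS series. CCF4-AM FRET substrate 2 h RT; 460/530 nm emission read.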

[17] = 10-beta competent E. coli microbial cell viability qHTS against the NCATS CANVASS Library (AID 1347376)
Outline: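 10-beta competent E. coli (0.9 OD culture diluted to 0.2 OD) exposed to compounds in an 11-point qHTS series, incubated overnight at 37C, 5% CO2. Viability read as ATP by BacTiter-Glo luminescence after 20 min at room temperature.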

[18] = DH5-alpha competent E. coli microbial cell viability qHTS against the NCATS CANVASS Library (AID 1347377)
Outline: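 DH5-alpha E. coli suspension (0.9 OD culture diluted to 0.2 OD) exposed to compounds in an 11-point series, overnight at 37C, 5% CO2. Viability read as ATP by BacTiter-Glo luminescence after 20 min at room temperature.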

[19] = qHTS for H2AX Agonists against the NCATS CANVASS Library (AID 1347378);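 also: phospho-H2AX S139 level in CHO-K1 lysates by TR-FRET emission ratio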
Outline: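 CHO-K1, 1000 cells/well, o/n 37C; cpd several conc, 3 hr 37C, 0.76% DMSO; lyse 30 min RT; cryptate anti-pH2AX(S139) + d2 anti-H2AX, 24 hr RT; HTRF 665/620.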

[20] = qHTS for Inflammasome Signaling Inhibitors: IL-1-beta AlphaLISA screen against the NCATS CANVASS Library (AID 1347379);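 also: human THP-1 cells primed with LPS then triggered with ATP; secreted IL-1B measured as AlphaLISA emission at 615 nm; lower signal means less IL-1B release which is the wanted effect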
Outline: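 Human THP-1 cells were pretreated 1 hr at 37 °C with compounds (up to 57.5 uM final), then stimulated with LPS (250 ng/mL final) and ATP (1.25 mM final). Secreted IL-1B was read by AlphaLISA after 16 hr.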

Measured: outcome

C[C@@H]1O[C@@H](OC[C@H]2O[C@@H](Oc3c(-c4ccc(O)c(O)c4)oc4cc(O)cc(O)c4c3=O)[C@H](O)[C@@H](O)[C@@H]2O)[C@H](O)[C@H](O)[C@H]1O
inactive: all assays above
